Source: the supplement of paper PMC9262897, “Low-cost anti-mycobacterial drug discovery using engineered E. coli” (Nature Communications, 2022)
Structures can show the parent of a compound that is named as a salt. ± gives the standard deviation of the averaged measurements.

These compounds were tested on E. coli TESEC Mtb DapB (assay: growth (OD600 after 10 h); higher = more growth (less inhibition)). Details: arabinose induction (level): High; compound 0.1 mM; raw OD600 reference: median of DMSO wells […], cell-free background 0.041.
Description: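 TESEC E. coli strains in which the native enzyme is deleted and replaced by arabinose-inducible Mtb Asd, DapB, CysH or TrpD, each grown in its selective medium. Strains were screened against the Prestwick library at 0.1 mM and 1% DMSO in 384-well format at low and high arabinose induction. Growth is read as OD600 after 10 h in triplicate.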

SMILES	growth
CN(C)CCc1c[nH]c2ccc(Cn3cncn3)cc12 [Rizatriptan benzoate]	0.193 ± 0.0065
NCCc1c[nH]cn1 [Histamine dihydrochloride]	0.193 ± 0.015
COCCCC/C(=N\OCCN)c1ccc(C(F)(F)F)cc1 [Fluvoxamine maleate]	0.183 ± 0.014
CN1CCN(C2=Nc3ccccc3Oc3ccc(Cl)cc32)CC1 [Loxapine succinate]	0.19 ± 0.0079
CC[C@H]1OC(=O)[C@H](C)[C@@H](O[C@H]2C[C@@](C)(OC)[C@@H](O)[C@H](C)O2)[C@H](C)[C@@H](O[C@@H]2O[C@H](C)C[C@H](N(C)C)[C@H]2O)[C@](C)(O)C[C@@H](C)C(=O)[C@H](C)[C@@H](O)[C@]1(C)O [Erythromycin]	0.04857 ± 0.00045
N[C@@H]1CONC1=O [D-cycloserine]	0.2176 ± 0.0016
CN1CCN(CC(=O)N2c3ccccc3C(=O)Nc3cccnc32)CC1 [Pirenzepine dihydrochloride]	0.19 ± 0.013
OC(CCN1CCCCC1)(c1ccccc1)C1CCCCC1 (stereo not given) [Trihexyphenidyl-D,L Hydrochloride]	0.179 ± 0.016
c1ccc2c(c1)CCCc1cc(NCCN3CCOCC3)nnc1-2	0.179 ± 0.0094
COc1nc(C)nc(Cl)c1NC1=NCCN1 [Moxonidine]	0.209 ± 0.016
O=S(=O)(O)c1cc(O)ccc1O [Ethamsylate]	0.191 ± 0.013
Nc1ccc(S(=O)(=O)Nc2nccs2)cc1 [Sulfathiazole]	0.197 ± 0.012
Cc1cnc(C(=O)O)c[n+]1[O-] [Acipimox]	0.199 ± 0.013
O=C(O)c1cn(-c2ccc(F)cc2)c2cc(N3CCNCC3)c(F)cc2c1=O [Sarafloxacin]	0.0494 ± 0.00055
CCN1CCCC1CNC(=O)c1cc(S(=O)(=O)CC)c(N)cc1OC (stereo not given) [Amisulpride]	0.224 ± 0.02
CCC(=O)O[C@]1(C(=O)SCF)[C@H](C)C[C@H]2[C@@H]3C[C@H](F)C4=CC(=O)C=C[C@]4(C)[C@@]3(F)[C@@H](O)C[C@@]21C [Fluticasone propionate]	0.199 ± 0.015
Nc1nc(O)c2ncn(CCC(CO)CO)c2n1 [Penciclovir]	0.226 ± 0.013
C[C@]12CC[C@@H]3c4ccc(O)cc4C[C@@H](CCCCCCCCC[S+]([O-])CCCC(F)(F)C(F)(F)F)[C@H]3[C@@H]1CC[C@@H]2O (stereo not given in full) [Fulvestrant]	0.212 ± 0.0092
Cc1ccccc1C(OCCN(C)C)c1ccccc1 (stereo not given) [Orphenadrine hydrochloride]	0.19 ± 0.0094
COc1ccc(CCN(C)CCCC(C#N)(c2ccc(OC)c(OC)c2)C(C)C)cc1OC (stereo not given) [Verapamil hydrochloride]	0.177 ± 0.017

Same assay, conditions: arabinose induction (level): Low; compound 0.1 mM; raw OD600 reference: median of DMSO wells 0.227, cell-free background 0.041

SMILES	growth
CN(C)CCc1c[nH]c2ccc(Cn3cncn3)cc12 [Rizatriptan benzoate]	0.211 ± 0.015
NCCc1c[nH]cn1 [Histamine dihydrochloride]	0.23 ± 0.0077
COCCCC/C(=N\OCCN)c1ccc(C(F)(F)F)cc1 [Fluvoxamine maleate]	0.229 ± 0.05
CN1CCN(C2=Nc3ccccc3Oc3ccc(Cl)cc32)CC1 [Loxapine succinate]	0.248 ± 0.079
CC[C@H]1OC(=O)[C@H](C)[C@@H](O[C@H]2C[C@@](C)(OC)[C@@H](O)[C@H](C)O2)[C@H](C)[C@@H](O[C@@H]2O[C@H](C)C[C@H](N(C)C)[C@H]2O)[C@](C)(O)C[C@@H](C)C(=O)[C@H](C)[C@@H](O)[C@]1(C)O [Erythromycin]	0.052 ± 0.0057
N[C@@H]1CONC1=O [D-cycloserine]	0.245 ± 0.044
CN1CCN(CC(=O)N2c3ccccc3C(=O)Nc3cccnc32)CC1 [Pirenzepine dihydrochloride]	0.253 ± 0.038
OC(CCN1CCCCC1)(c1ccccc1)C1CCCCC1 (stereo not given) [Trihexyphenidyl-D,L Hydrochloride]	0.22 ± 0.018
c1ccc2c(c1)CCCc1cc(NCCN3CCOCC3)nnc1-2	0.2 ± 0.013
COc1nc(C)nc(Cl)c1NC1=NCCN1 [Moxonidine]	0.254 ± 0.017
O=S(=O)(O)c1cc(O)ccc1O [Ethamsylate]	0.244 ± 0.025
Nc1ccc(S(=O)(=O)Nc2nccs2)cc1 [Sulfathiazole]	0.199 ± 0.025
Cc1cnc(C(=O)O)c[n+]1[O-] [Acipimox]	0.217 ± 0.021
O=C(O)c1cn(-c2ccc(F)cc2)c2cc(N3CCNCC3)c(F)cc2c1=O [Sarafloxacin]	0.0482 ± 0.00017
CCN1CCCC1CNC(=O)c1cc(S(=O)(=O)CC)c(N)cc1OC (stereo not given) [Amisulpride]	0.239 ± 0.031
CCC(=O)O[C@]1(C(=O)SCF)[C@H](C)C[C@H]2[C@@H]3C[C@H](F)C4=CC(=O)C=C[C@]4(C)[C@@]3(F)[C@@H](O)C[C@@]21C [Fluticasone propionate]	0.239 ± 0.04
Nc1nc(O)c2ncn(CCC(CO)CO)c2n1 [Penciclovir]	0.244 ± 0.02
C[C@]12CC[C@@H]3c4ccc(O)cc4C[C@@H](CCCCCCCCC[S+]([O-])CCCC(F)(F)C(F)(F)F)[C@H]3[C@@H]1CC[C@@H]2O (stereo not given in full) [Fulvestrant]	0.258 ± 0.091
Cc1ccccc1C(OCCN(C)C)c1ccccc1 (stereo not given) [Orphenadrine hydrochloride]	0.241 ± 0.021
COc1ccc(CCN(C)CCCC(C#N)(c2ccc(OC)c(OC)c2)C(C)C)cc1OC (stereo not given) [Verapamil hydrochloride]	0.248 ± 0.044
